Screening data (PubChem)
This is a sample that favours compounds with a hit; in the whole collection about 21% have one here.
Pf growth 48h: Primary qHTS for delayed death inhibitors of the malarial parasite plastid, 48 hour incubation; P. falciparum luciferase growth in erythrocytes, 48 h; Potency, µM (top dose mostly 28.7 µM), for inactives: at the top dose activity change, negative = inhibition, usual class: inhibitors; 310,000 tested, 5.9% active; further: potency means the concentration at half of the fitted maximal effect; on the % scale 0 is the no-effect control and ±100 the full control effect
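A one-generation exposure of luciferase-tagged malaria parasites in RPMI 1640/Albumax erythrocyte culture, 37 C and 5% CO2. Inhibition is inferred from decreased luminescence after adding detection reagent.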
SARS PLpro yeast: qHTS of Yeast-based Assay for SARS-CoV PLP. 330,000 tested, 0.19% active. Potency, µM (highest dose often 32.9 µM), inactives show at the top dose activity, positive = growth rescue, actives largely listed as activators. S. cerevisiae expressing SARS-CoV PLpro, growth rescue; calls by dose curve; further: potency means the concentration at half of the fitted maximal effect; 0% is about no effect; nearly all actives have a fitted effect of over 55% in size
Shiga inhibitor: A qHTS for Small Molecule Inhibitors of Shiga Toxin | Vero cells, Shiga toxin protein synthesis inhibition reporter | inhibition, % at 38.7 µM | 290,000 tested, 9.2% active | AID 2315, 2010; in the data active means inhibition mostly above about 28%, no sharp cut-off; inactive means mostly below about 43%; further: 0% is about no effect
NS1 function inh: qHTS Assay for Inhibitors of Influenza NS1 Protein Function; Potency, µM (doses to about 46.1 µM), for inactives: at the highest dose activity, positive = more growth; 270,000 tested, 0.4% active; AID 2326, 2010; calls by dose curve; further: potency means the concentration at half of the fitted maximal effect; actives are rising curves; nearly all actives have a fitted effect of over 50% in size
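Compounds were scored for reversing the slow growth caused by influenza A NS1 in S. cerevisiae, measured by optical density at 600 nm. Assay medium contained 2% galactose at pH 6.0; NS1-free yeast of the same strain were the positive control.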
Pf growth 96h: Primary qHTS for delayed death inhibitors of the malarial parasite plastid, 96 hour incubation | Potency, µM (series often up to 28.7 µM), inactives show at the top dose activity change, negative = inhibition, usual class: inhibitors | P. falciparum luciferase reporter growth, 96 h | 320,000 tested, 6.9% active; further: potency means the concentration at half of the fitted maximal effect; on the % scale 0 is the no-effect control and ±100 the full control effect
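96 h incubation, 37 C, 5% CO2, of luciferase-reporter P. falciparum-infected RBCs (2% hematocrit, 0.05% parasitemia final) with test compounds; endpoint luminescence.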
CHX counter: Cycloheximide Counterscreen for Small Molecule Inhibitors of Shiga Toxin; cell reporter, cycloheximide protein synthesis inhibition counterscreen; max response, %; 300,000 tested, 12% active; AID 2314, 2010; in the data active means max response mostly above about 13%, no sharp cut-off; inactive means mostly below about 14%; further: read at 38.3 µM for the half of the compounds with a filed dose; 0% is about no effect
Starred values were filed as active, the others as inactive; i = inactive; ? = inconclusive; · = not tested or not shown; + = active, no number. Unless noted, the call rests on the fitted dose curve; in most records, active means well fitted inhibition curve with a large enough effect; inconclusive means small, poorly fitted or top-dose-only effect, or another doubt; inactive means no such curve, though single readings can be large or run the other way.

SMILES	Pf growth 48h	SARS PLpro yeast	Shiga inhibitor	NS1 function inh	Pf growth 96h	CHX counter
COc1cc2c(cc1OC)CN(Cc1ccccc1)CC2	1.5%	2.7%	-1.1	6.0%	?	-3.4
O=C(CCCCN1CCCCC1)c1ccc2c(c1)Cc1ccccc1-2	5.22µM*	-3.5%	-16.0	·	12.6%	-0.9
COc1ccc(/C(C)=N/Nc2nc3ccccc3nc2C)cc1OC	11.3%	-0.1%	57.4*	-8.1%	?	33.6*
COc1cc(-c2noc(C)c2C(=O)NCCc2cccs2)cc(OC)c1OC	·	-0.5%	·	·	·	·
CCc1ccc(NC(=O)c2cnccn2)cc1	481.1%	-7.8%	55.3*	-12.6%	-5.4%	38.2*
CNC(=O)C1(C(F)(F)F)C/C(=C\CCO)CCCO1 (stereo not given)	42.8%	-8.6%	0.4	3.7%	-22.3%	-1.6
CCC(=O)Nc1c(C#N)c2nc3ccccc3nc2n1C1CCCCC1	?	-0.8%	-12.6	9.1%	?	-2.4
O=C(OCC(=O)c1ccc[nH]1)c1cncc(Br)c1	0.4%	0.9%	·	·	-9.4%	·
COc1ccc(NC(=O)CSc2nc3ccccc3nc2N2CCCC2)cc1Cl	?	3.9%	-2.5	-0.8%	3.9%	-1.7
O=C(CN1CCN(c2ccccc2F)CC1)N1CCc2ccccc21	-2.3%	-1.9%	15.5	-0.8%	5.0%	14.5*
Cc1c(NS(=O)(=O)c2ccc3c(c2)NC(=O)CC(=O)N3)cccc1[N+](=O)[O-]	11.6%	-0.9%	-5.2	-5.5%	14.7µM*	-9.9
Cc1[nH]c2ccc3ccccc3c2c(=O)c1C/C=C/Cl	-36.2%	-12.5%	3.7	-12.5%	14.7µM*	9.1
COc1cc(OC)cc(C(=O)N2CCN(C(=O)c3ccc(OC)c(OC)c3)CC2)c1	-14.5%	-6.7%	10.3	-2.0%	?	-3.6
Cn1c(Cl)c(/C=N/OC(=O)c2cccc(Cl)c2)c2ccccc21	35.2%	1.0%	-8.6	8.4%	121.7%	-3.1
CC(C)C1NC(C(=O)O)Cc2c1[nH]c1ccccc21 (stereo not given)	-16.6%	-3.9%	-5.1	1.4%	-3.8%	1.1
CC1(C)CC(=O)c2cc(OCC(=O)NCCN3CCCc4ccccc43)ccc2O1	-22.2%	6.3%	-12.7	-3.0%	-35.5%	-3.1
COc1ccccc1N1CCN(Cc2ccc(C(=O)O)cc2)CC1	0.0%	0.3%	-8.4	-9.1%	7.0%	-5.0
C/C(=N/NC(=O)CNC(=O)c1ccccn1)c1ccccc1	81.4%	3.9%	10.4	3.5%	124.0%	9.8
CC(=O)c1ccc(N2CCN(C(=O)C3CCCN(S(=O)(=O)c4cnc[nH]4)C3)CC2)cc1 (stereo not given)	?	-1.2%	18.7	-5.9%	5.86µM*	21.6*
COC(=O)c1cc(C(=O)OCC(=O)NC2CCCC2)cc([N+](=O)[O-])c1	·	0.2%	8.1	6.6%	2.7%	0.9
Cc1ccc(-c2nc(CSCC(=O)NCC3CCCO3)c(C)o2)cc1 (stereo not given)	19.1%	0.3%	14.7	3.6%	?	10.9
Cc1ccc2c(c1)N(C(=O)CCC(=O)NC1CCCCCC1)CC(C)O2 (stereo not given)	-21.7%	2.2%	9.4	-7.0%	5.9%	-1.2
CC(C)Oc1ccccc1/C=N/NC(=O)C1CCCC1	-3.0%	15.7%	-4.9	-1.1%	2.62µM*	1.1
O=C(N/N=C/c1ccc2c(c1)OCO2)c1ccccn1	198.3%	-22.0%	92.9*	-4.1%	i	39.5*
CNC(=O)C(=O)NCC1OCCN1S(=O)(=O)c1ccc(OC)c(OC)c1 (stereo not given)	-6.2%	0.4%	-13.1	8.2%	6.7%	-2.6
SMILES	Pf growth 48h	SARS PLpro yeast	Shiga inhibitor	NS1 function inh	Pf growth 96h	CHX counter
CC1CCN(S(=O)(=O)c2ccc3c(c2)N(CC(=O)NCCCN2CCCC(C)C2)C(=O)CO3)CC1 (stereo not given)	-15.1%	·	-4.3	-5.9%	11.7µM*	-6.7
Oc1ccc(Nc2nc(-c3ccc(Cl)cc3)cs2)cc1	·	·	110.0*	·	·	47.1*
O=C1C[C@H]2CCCCC(=O)N3CC[C@@H](C1)[C@@H]23	·	-14.6%	i	·	·	-5.0
Clc1ncnc2scc(C3COc4ccccc4O3)c12 (stereo not given)	2.94µM*	-87.1%	21.1	-50.0%	2.62µM*	6.7
Cc1ccc(C2C3=C(CC(C)(C)CC3=O)N(CCN3CCOCC3)C3=C2C(=O)CC(C)(C)C3)cc1	11.7µM*	-3.2%	-3.6	-3.2%	?	20.3
Cc1cc(C(=O)CN2C(=O)NC3(CCCc4ccccc43)C2=O)c(C)n1Cc1cccs1 (stereo not given)	·	5.5%	17.2	-38.9%	·	7.0
N#C/C(=C\c1cn(-c2ccccc2)nc1-c1cccnc1)c1nnc2n1CCCCC2	·	-5.2%	-13.5	3.6%	8.28µM*	-4.6
O=C(Cn1nnc2ccccc2c1=O)N[C@@H](Cc1c[nH]c2ccccc12)C(=O)O	-10.1%	-11.1%	8.2	16.4%	?	-3.0
O=C(Nc1cccc(NC(=O)c2ccccc2F)c1)c1ccccc1	39.3%	1.0%	17.0	-1.9%	13.8%	8.9
NC(=O)[C@@H]1[C@@H]2C(=O)N(c3ccc(F)cc3)C(=O)[C@@H]2[C@H]2C=Cc3ccccc3N21	?	0.1%	-6.4	9.2%	?	-3.8
COc1cc2c(Nc3ccc(Br)cc3F)ncnc2cc1OCC1CCN(C)CC1	0.675µM*	·	·	·	1.51µM*	·
COc1cccc(CNC(=O)c2ccccc2NC(=O)C2=C(C)OCCS2)c1OC	?	-10.0%	14.6	-6.8%	?	3.2
CC(C)(C)c1ccc(S(=O)(=O)NCc2ccc(C(=O)NCC3CCCO3)cc2)cc1 (stereo not given)	?	2.7%	-10.4	-7.4%	5.9%	-1.4
O=C(CCC1CCCCC1)NCc1ccc(F)cc1	45.2%	7.4%	+	-2.0%	?	23.3*
Cc1cc(C(=O)CSc2nncs2)c(C)n1Cc1ccco1	0.0%	0.8%	108.9*	·	218.6%	37.7*
O=C(Nc1nc(-c2ccccn2)cs1)C1CC1	?	?	42.5*	-5.4%	?	31.5*
COc1ccc(N=N/C(=C\O)C(=O)c2ccco2)cc1	i	-6.0%	83.5*	·	222.1%	39.6*
Cc1nnsc1C(=O)N/N=C/c1c(F)cccc1Cl	7.6%	0.2%	-16.0	·	19.0%	7.0
O=C(Nc1ccc2oc(-c3ccccc3Cl)nc2c1)c1cncc(Br)c1	126.3%	-7.6%	70.7*	-9.8%	-6.2%	65.8*
CCOc1ccc(S(=O)(=O)N(CC)CC(=O)NCc2ccncc2)cc1	-11.8%	-0.1%	-8.6	18.8%	-25.5%	1.4
CCCCCOc1ccc(C(=O)NCC2(c3ccccc3)CCOCC2)cc1	13.1µM*	-34.0%	1.7	-41.4%	?	8.7
CCOC(=O)c1cccc(NC(=O)c2ccco2)c1	55.1%	-20.2%	28.0*	-23.1%	·	40.8*
COc1ccc(-c2cc(CNC(=O)CCl)on2)cc1	2.94µM*	7.3%	18.9	9.4%	1.47µM*	10.7
O=C(Nc1ccc(Br)cc1)Nc1ccccc1F	147.1%	-3.4%	107.2*	-36.3%	44.7%	49.8*
